Several values for one entry are separate records, joined by “and”; a condition that tells them apart may be missing. Identical values can stand only once. About 83,000 compounds went through this panel and 20% of them were active in at least one assay; those are over-represented in the sample as a whole.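 The endpoint reported here, percent growth, reads 100 for growth as untreated, 0 for no net growth and -100 for all cells dead.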 Activity calls are given as the source filed them. Rule for the calls: active = growth percent below 10; inactive = the rest.
Test system: COLO 205 colon
Assay: NCI-60 one-dose screen, 48 h (100 = growth as untreated, 0 = no growth, -100 = all killed)
Conditions: 10 µM

Structure (SMILES) | growth
O=c1ccn2c(n1)OC1CC2OC1COC(c1ccccc1)(c1ccccc1)c1ccccc1 (stereo not given) | 112% (inactive)
CS/C(=C\c1ccc(C(=O)c2ccc(C)cc2)n1C)S(C)=O (stereo not given) | 126% (inactive)
S=c1nc[nH]c2nc[nH]c12 | 35.2% (inactive)

Same assay, conditions: 10 µM unless noted

Structure (SMILES) | growth
Cc1c(Cl)cc(Cl)c(N)c1Cl | 108% (inactive)
Oc1ccc(O)c(-c2ccccc2)c1 | 85.9% (inactive)
CCOCCC(=O)O | 110% (inactive)
CCOC(=O)NC(N)=O | 110% (inactive) and 118% (inactive)
CCCCC/C(C)=N\NC(N)=S | 92.8% (inactive)
COc1cc2c(cc1O)C(=O)CCCC2 | 143% (inactive)
O=C1C=CC[C@H](/C=C/c2ccccc2)O1 | 57.9% (inactive) and -70.8% (active)
NC1=NC(c2ccccc2)N=C(Nc2ccccc2)N1 (stereo not given) | 91.7% (inactive) and 63.4% (inactive)
CSc1nc(N)c(N)c(N)n1 | 117% (inactive)
CCN(C)c1ccccc1 | 95.7% (inactive)
Cc1cnc(N)s1 | 102% (inactive)
COC(=O)c1nc(=S)[nH]c(C(=O)OC)c1C(=O)c1ccccc1 | 119% (inactive)
CC(=O)c1cc2ccccc2o1 | 114% (inactive)
OCCCc1ccccc1 | 94.1% (inactive)
CCC/C(=N/NC(N)=O)c1ccco1 | 107% (inactive)
O=C1C(=O)c2ccccc2C(O)=C1CC=C(Cl)Cl | 57.1% (inactive) and 57.7% (inactive)
CCC(=O)Oc1ccc(OCc2ccccc2)cc1 | 124% (inactive) and 113% (inactive)

— PubChem BioAssay (NCI)
